Measurements published in PubChem BioAssay.
The source made the active and inactive calls.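 The calls were made as follows: active = inhibition above 20% together with a positive visual image hit; inconclusive = visual image hit but inhibition not above 20%; inactive = no visual image hit.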

experiment: inhibitors of TNFa-induced NFkB p65 translocation, primary screen, imaging, HUVEC, MLSMR starter and 10KST1 sets (AID 438); conditions: HUVEC TNFa-induced p65 nuclear translocation; cell count: measured here: nuclei count (cytotoxicity indicator), at 2.08 µM; inhibition: at 2 µM, stronger effect = higher value, 0% TNFa-plus-vehicle, 100% no-TNFa wells;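 also: compound added about 3h40 before a 20 min TNFalpha stimulation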;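 as to inhibition: signal is the nuclear over cytoplasmic p65 intensity ratio per well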

What does the source list for Cc1cc(NC(CC(C)C)C(=O)O)nc(Cc2ccccc2)n1 (stereo not given)?
inhibition: -2.8% (inactive); cell count: 372

Which cell count does the source give for CSc1nc2[nH]c3c(c2c2nnnn12)CCCC3 here?
Its cell count is 571.

What about the inhibition of the same molecule?
Its inhibition is -2.3% (inactive).

Which cell count does the source give for CCOc1ccc(N2C(=O)CC(N)C2=O)cc1 (stereo not given) here?
The cell count was 726.

And the inhibition?
Its inhibition is 11.3% (inactive).

With Cc1nn2cnc3sc4c(c3c2nc1=O)CCCC4 as the molecule, how does the inhibition read?
Its inhibition is -9.5% (inactive).

What about the cell count of the same molecule?
Its cell count is 535.

With Nc1c(C(=O)NCc2ccco2)sc2nc(N3CCOCC3)c3c(c12)CCCC3 as the molecule, how does the inhibition read?
Its inhibition is -3.3% (inactive).

What about the cell count of the same molecule?
Its cell count is 510.

For CC(NC(=O)Nc1ccc(O)cc1)(C(F)(F)F)C(F)(F)F, which cell count is on record?
Its cell count is 709.

What about the inhibition of the same molecule?
The inhibition was -15.9% (inactive).

What does the source list for Cc1cccc(-c2nnc3n2N=C(c2ccccc2)CS3)c1?
inhibition: 6.8% (inactive); cell count: 713

With N#Cc1nc(COc2ccccc2)oc1N1CCCC1 as the molecule, how does the cell count read?
Its cell count is 463.

What about the inhibition of the same molecule?
The inhibition was -4.6% (inactive).

Which inhibition does the source give for COCCn1c(SCc2c(F)cccc2Cl)nc2c1c(=O)[nH]c(=O)n2C here?
The inhibition was 3.4% (inactive).

And the cell count?
The cell count was 654.

Which inhibition does the source give for Cn1c(=O)[nH]c(=O)c2c1nc(Br)n2CCSc1nnnn1-c1ccccc1 here?
Its inhibition is 0.9% (inactive).

What about the cell count of the same molecule?
The cell count was 639.

Which cell count does the source give for Cn1c(N)c(C#N)c(C#N)c1-c1ccccc1 here?
Its cell count is 625.

And the inhibition?
Its inhibition is -10.7% (inactive).

For CCOC(=O)CC(=O)CSc1nnc2sc3ccccc3n12, which cell count is on record?
Its cell count is 493.

And the inhibition?
The inhibition was -14.5% (inactive).

What does the source list for CCc1nc(NC2CCCCC2)c(C#N)c2c1COC(C)(C)C2?
cell count: 573; inhibition: -9.3% (inactive)

With CCc1nc(N2CCOCC2)c(C#N)c2c1CCCC2 as the molecule, how does the inhibition read?
The inhibition was -6.2% (inactive).

And the cell count?
The cell count was 397.

What does the source list for COC(=O)c1ccc(C2/C(=C(\O)c3ccc4c(c3)OCCO4)C(=O)C(=O)N2CCCN(C)C)cc1 (stereo not given)?
inhibition: -2.2% (inactive); cell count: 366

What does the source list for C=CCOc1ccc(/C(O)=C2/C(=O)C(=O)N(CCCN3CCOCC3)C2c2ccccc2)cc1 (stereo not given)?
cell count: 400; inhibition: -4.5% (inactive)

With Cc1cc(=O)oc2ccc(OCC(=O)N3CCc4ccccc43)cc12 as the molecule, how does the inhibition read?
Its inhibition is -1.2% (inactive).

And the cell count?
Its cell count is 630.

With Cc1ccc(NC(=O)Cn2nc(C)c3ccccc3c2=O)cc1 as the molecule, how does the cell count read?
The cell count was 576.

And the inhibition?
The inhibition was -1.6% (inactive).

For O=C(c1ccccc1)n1c(=S)nc2ccccn21, which cell count is on record?
The cell count was 751.

And the inhibition?
Its inhibition is -1.4% (inactive).

What does the source list for CCC(C)Nc1nc(OC)nc(N(C)C#N)n1 (stereo not given)?
inhibition: 7.6% (inactive); cell count: 675

For Cc1[nH]nc(-c2ccc(O)cc2O)c1Oc1ccccc1, which cell count is on record?
Its cell count is 565.

What about the inhibition of the same molecule?
Its inhibition is -2.3% (inactive).

With O=C(NCCC1=CCCCC1)c1ccc(=O)oc1 as the molecule, how does the cell count read?
Its cell count is 670.

What about the inhibition of the same molecule?
Its inhibition is -1.4% (inactive).

What does the source list for c1ccc(-n2ncc3c(N4CCCC4)ncnc32)cc1?
cell count: 589; inhibition: -7% (inactive)

With Cc1cc2c(c(=O)o1)C(CC(C)C)C(C#N)=C(N)O2 (stereo not given) as the molecule, how does the cell count read?
Its cell count is 703.

What about the inhibition of the same molecule?
Its inhibition is 2% (inactive).

Which inhibition does the source give for O=c1cc(-c2ccco2)nc(-c2cccs2)o1 here?
Its inhibition is 5.6% (inactive).

And the cell count?
The cell count was 667.

With O=C(Nc1nnc(SCc2ccccc2F)s1)c1ccco1 as the molecule, how does the cell count read?
The cell count was 600.

And the inhibition?
The inhibition was -10.3% (inactive).

Which cell count does the source give for CCN(CC)CCCN1C(=O)C(=O)/C(=C(/O)c2ccc(OC)cc2)C1c1ccco1 (stereo not given) here?
The cell count was 651.

What about the inhibition of the same molecule?
Its inhibition is -11.9% (inactive).

With Cn1c(=O)[nH]c2cc(Cl)cnc21 as the molecule, how does the inhibition read?
The inhibition was -14% (inactive).

What about the cell count of the same molecule?
Its cell count is 378.

What does the source list for C[N+]1(CCNC(=O)/C=N/O)CCCCC1?
inhibition: -0.1% (inactive); cell count: 468

Which cell count does the source give for COC(=O)c1ccc(C2/C(=C(\O)c3cccc(OC)c3)C(=O)C(=O)N2CCCN(C)C)cc1 (stereo not given) here?
Its cell count is 632.

What about the inhibition of the same molecule?
The inhibition was -19.7% (inactive).

For Cc1cc(=O)oc(C)c1C(=O)n1nc(C)c2c1C[C@@H]1[C@H]2C1(C)C, which cell count is on record?
Its cell count is 553.

What about the inhibition of the same molecule?
Its inhibition is -3.8% (inactive).

With CCN(CC)CCNc1ncnc2c1[nH]c1ccc(OC)cc12 as the molecule, how does the cell count read?
Its cell count is 595.

And the inhibition?
The inhibition was -7.6% (inactive).

For Cn1c(=O)c2c(nc(Br)n2CCSc2nc3ccccc3o2)n(C)c1=O, which cell count is on record?
Its cell count is 608.

And the inhibition?
Its inhibition is -8.8% (inactive).

With CCc1ccc(-c2cn3nc(C)c(C)nc3n2)cc1 as the molecule, how does the cell count read?
The cell count was 539.

What about the inhibition of the same molecule?
Its inhibition is -0.3% (inactive).

With CCOC(=O)CSc1nc(N)c(C(=O)Nc2ccc(N(C)C)cc2)s1 as the molecule, how does the cell count read?
Its cell count is 703.

What about the inhibition of the same molecule?
The inhibition was -7% (inactive).

For CCN(CC)Cc1cc(C(C)=O)ccc1OCC(C)C, which inhibition is on record?
Its inhibition is 1.8% (inactive).

And the cell count?
Its cell count is 639.

Which cell count does the source give for Cn1c(NCc2ccccc2)nc2c1c(=O)n(Cc1ccc(Br)cc1)c(=O)n2C here?
Its cell count is 696.

And the inhibition?
The inhibition was -21.9% (inactive).

Which results are given for CC12CCC(=O)N1c1c(sc3nc(N4CCOCC4)c4c(c13)CCCC4)C(=O)N2 (stereo not given)?
cell count: 363; inhibition: 1.4% (inactive)

Which results are given for CCOc1ccc(-c2nc(C#N)c(N3CCN(CC)CC3)o2)cc1?
inhibition: 0.1% (inactive); cell count: 416

Which results are given for NC(=O)CSc1nnc2n(-c3ccccc3)c(=O)c3c4c(sc3n12)CCCCC4?
inhibition: -1.4% (inactive); cell count: 376
